Bioassay records from PubChem.
Hits are enriched below; roughly 2.6% of the tested compounds scored in any of these assays.
ABCB6 inh 2 = human ABCB6 transporter inhibition; K562-ABCB6 porphyrin accumulation, flow cytometry, 1 h; active compounds read low; fluorescence ratio to DMSO, % at 10 µM; 360,000 tested, 0.19% active; AID 602162;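 active = fluorescence ratio to DMSO below 75%, the collection mean minus 3 SD; inconclusive = too few cells collected in the well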;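 also: signal is porphyrin accumulated inside mitochondria; lower ratio means ABCB6 inhibition with less porphyrin fluorescence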
eIF4H FP inh = inhibitors of RNA binding by human eIF4H; Q15056; eIF4H fluorescence polarization binding assay; inhibition, % at 35 µM; 290,000 tested, 0.94% active;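 also: calls also rest on retests at 20 µM and on dose response follow-up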
PABP FP inh = blocks human PABP binding to poly(A) RNA | P11940 | fluorescence polarization | calls only at 35 µM | 290,000 tested, 1% active | AID 2014;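 also: calls also rest on retests at 20 µM and on dose response follow-up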
PHOSPHO1 inh = inhibitors of human PHOSPHO1 phosphatase; Q8TCT1; recombinant PHOSPHO1, absorbance phosphatase assay; inhibition, % at 13.3 µM; 290,000 tested, 1.1% active; AID 1565; in the data active = inhibition above about 60%
Target sequence (Q8TCT1 whole entry, looked up): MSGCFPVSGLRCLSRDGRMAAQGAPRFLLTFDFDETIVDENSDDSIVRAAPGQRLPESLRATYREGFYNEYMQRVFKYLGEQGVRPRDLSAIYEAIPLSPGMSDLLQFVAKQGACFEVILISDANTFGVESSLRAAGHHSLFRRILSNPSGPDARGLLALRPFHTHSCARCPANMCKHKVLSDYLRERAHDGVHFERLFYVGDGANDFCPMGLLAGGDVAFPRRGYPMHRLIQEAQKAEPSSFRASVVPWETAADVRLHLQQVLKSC
AI-2 QS modul = modulators of Vibrio harveyi AI-2 quorum sensing system | activity change, % at 7.5 µM | AID 2094 | 300,000 tested, 0.4% active | Vibrio harveyi JMH597 AI-2 luminescence/OD600 ratio, 9 h; active compounds read low; strain lacks LuxN and CqsS sensors; 0 = neutral-control median; in the data active = activity change below about -75%, passing the limit was not always enough; inconclusive = no clear call, values can overlap the other calls;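 also: luminescence divided by OD600 gain over 9 h not by final OD600 alone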
MLLE-PAM2 inh = blocks PAM2 peptide binding to the PABP1 MLLE domain; P11940; GST-MLLE / FITC-PAM2 fluorescence polarization; inhibition, % at 20 µM; 360,000 tested, 0.36% active; in the data active = inhibition above about 35%, passing the limit was not always enough
JMH597 growth rt = retest: inhibitors of Vibrio harveyi JMH597 growth; shares compounds with AI-2 QS modul; OD600 absorbance, 9 h; lacks LuxN and CqsS sensors; growth inhibition, % at 7.5 µM; 750 tested, 1% active; AID 2726;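 active = every replicate shows growth inhibition above 50%; inconclusive = at least half, but not all, replicates pass that cutoff; inactive = fewer than half of replicates pass it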
BB721 const-QS lum = retest counter-screen: BB721 constitutive quorum sensing luminescence decrease; shares compounds with AI-2 QS modul; Vibrio harveyi BB721 luminescence, 9 h; inhibition, % at 7.5 µM; 750 tested, 95% active;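 active = inhibition above about 80% in every replicate, not just on average, limit read from the data; inconclusive = at least half of replicates past the limit, but not all; inactive = fewer than half of replicates past the limit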
BB721 growth = retest: inhibitors of Vibrio harveyi BB721 growth | shares compounds with AI-2 QS modul | 750 tested, 3% active | OD600 absorbance, 9 h | growth inhibition, % at 7.5 µM;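 active = every replicate shows growth inhibition above 50%; inconclusive = at least half but not all replicates above 50% inhibition; inactive = under half of replicates above 50% inhibition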
AI-2 QS JMH597 = Vibrio harveyi AI-2 signaling luminescence modulation – JMH597 strain, confirmation. shares compounds with AI-2 QS modul. Vibrio harveyi JMH597 AI-2 quorum sensing luminescence, 9 h; luxN and CqsS knockout, AI-2 only. inhibition, % at 7.5 µM. 750 tested, 97% active;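 active = every replicate shows more than 75% inhibition of signal versus neutral control wells; inconclusive = half to three quarters of replicates exceed 75% inhibition; inactive = fewer than half of replicates exceed 75% inhibition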
ABCB6 blocker 1 = inhibitors of human ABC transporter ABCB6; shares compounds with ABCB6 inh 2; K562-ABCB6 porphyrin accumulation, flow cytometry, 1 h; active compounds read low; ratio response (% of DMSO), % at 10 µM; 700 tested, under 10 active; AID 602430;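 active = repeat-averaged ratio response below 75% of DMSO, the collection mean minus 3 SD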;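 also: median porphyrin fluorescence at 575 nm with 488 nm excitation from mitochondria; lower ratio means less porphyrin signal so ABCB6 inhibition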
Large screens that a line does not name were inactive (follow-up assays come after a bar, where shown). Unless noted, no rule for the calls is given here.

CN(C)CCOC(=O)c1cn(Cc2ccccc2)c2ccccc12	ABCB6 inh 2 7.0 | ABCB6 blocker 1 inactive
Cc1ccc(N2C(=O)NC(=O)/C(=C\c3cnc(-c4ccccc4)nc3)C2=O)cc1	eIF4H FP inh 58
CCN1C(=O)NC(=O)/C(=C\c2ccc(N3CCOCC3)cc2OC)C1=O	eIF4H FP inh inconclusive, PABP FP inh active (no result: ABCB6 inh 2, MLLE-PAM2 inh)
CSc1ncc(/C=C2/C(=O)NC(=O)N(c3ccc(C)cc3)C2=O)cn1	none
COc1cccc(C(c2nnnn2Cc2ccccc2)N2CCC(n3c(=O)[nH]c4ccccc43)CC2)c1OC (configuration not stated)	ABCB6 inh 2 74 (no result: eIF4H FP inh, PABP FP inh, PHOSPHO1 inh, AI-2 QS modul) | ABCB6 blocker 1 inactive
CN1OC[C@@H]2CN[C@H](c3ccc(Br)cc3)C[C@@H]21	none (no result: eIF4H FP inh, PABP FP inh, PHOSPHO1 inh, AI-2 QS modul)
CCCCn1c(O)c(C=NCCCn2ccnc2)c(=O)[nH]c1=O	none
N#CC1c2ccccc2-n2nncc2CN1C(=O)c1ccccc1F (configuration not stated)	none (no result: eIF4H FP inh, PABP FP inh, PHOSPHO1 inh, AI-2 QS modul)
Cc1ccc(N2C(=O)NC(=O)/C(=C/c3ccoc3)C2=O)cc1	eIF4H FP inh inconclusive, PABP FP inh inconclusive (no result: AI-2 QS modul)
CCCCn1nnnc1C(c1cccs1)N1CCC2(CC1)C(=O)NCN2c1ccccc1 (configuration not stated)	none (no result: eIF4H FP inh, PABP FP inh, PHOSPHO1 inh, AI-2 QS modul)
CC(C)(C)n1nnnc1C(c1ccnc2ccccc12)N1CCC2(CC1)C(=O)NCN2c1ccccc1 (configuration not stated)	none (no result: eIF4H FP inh, PABP FP inh, PHOSPHO1 inh, AI-2 QS modul)
Cc1ccc(O)c(CN2CCN(c3ccccc3)CC2)c1	AI-2 QS modul -79 | JMH597 growth rt inactive | BB721 const-QS lum 85 | BB721 growth inactive | AI-2 QS JMH597 91
CC(C)CCCn1c(O)c(/C=C2/C=CC=N2)c(=O)[nH]c1=O	ABCB6 inh 2 70, eIF4H FP inh inconclusive | ABCB6 blocker 1 inactive
FC(F)(F)c1ccc2c(c1)N(CCCN1CCN(CCCl)CC1)c1ccccc1S2	PHOSPHO1 inh 64
CCC1C2Cc3ccc(O)cc3C1(CC)CCN2C (configuration not stated)	none (no result: eIF4H FP inh, PABP FP inh, PHOSPHO1 inh, AI-2 QS modul)
C[C@]12CCC3C(CC[C@H]4C[C@H](O)CC[C@]34C)C1C[C@@H](O)[C@H]2O (some centres not stated)	none (no result: eIF4H FP inh, PABP FP inh, PHOSPHO1 inh, AI-2 QS modul)
Cc1nonc1OCCNc1ccc([N+](=O)[O-])c2cccnc12	ABCB6 inh 2 72 | ABCB6 blocker 1 inactive
Cc1ccc(N2C(=O)NC(=O)/C(=C\c3cccn3C(C)(C)C)C2=O)cc1	PHOSPHO1 inh 60
O=C(c1cc2cc(Br)ccc2[nH]1)N1CCC2(CC1)OCCO2	AI-2 QS modul inconclusive | JMH597 growth rt inactive | BB721 const-QS lum 94 | BB721 growth inactive | AI-2 QS JMH597 96
CN(C)P(=NC(=S)c1cccn1C)(N(C)C)N(C)C	MLLE-PAM2 inh 37
CC(=O)O/C(=C1\CC2C3CC=C4CC(OC(C)=O)CCC4(C)C3CCC2(C)C1=O)C(F)(F)F (configuration not stated)	none (no result: eIF4H FP inh, PABP FP inh, PHOSPHO1 inh, AI-2 QS modul)
COc1cccc(N2C(=O)CC(=O)NC2=O)c1	ABCB6 inh 2 71, eIF4H FP inh 77, PABP FP inh active | ABCB6 blocker 1 inactive
CCN(CC)C(=O)c1ccc(NC(=O)c2ccc(-c3nn(C)c(=O)c4ccccc34)cc2)cc1	none
CCOc1ccc(C(C)=O)cc1Cc1c(O)[nH]c(=S)[nH]c1=O	none
CCC(=O)c1cn(Cc2ccccc2)c2ccccc12	none
COc1ccc(C(C)=O)cc1Cc1c(O)[nH]c(=S)[nH]c1=O	ABCB6 inh 2 65 | ABCB6 blocker 1 inactive
CCN(CC)C(=O)c1ccc(NC(=O)Cn2nc(C)c3ccccc3c2=O)cc1	AI-2 QS modul -88 | JMH597 growth rt inactive | BB721 const-QS lum 94 | BB721 growth inactive | AI-2 QS JMH597 96
